Here are results for nine compounds from PubChem BioAssay (NCI).

The panel holds about 83,000 compounds, 20% with a hit somewhere; the sample as a whole holds those more often.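 Method: cells in 96-well plates; compound added at one concentration; 48 h incubation; percent growth measured; values under 10 scored active.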 A number with no mark means an inactive call. Activity calls are given as the source filed them.

Experiment in all cases: NCI-60 one-dose screen, 48 h (100 = growth as untreated, 0 = no growth, -100 = all killed)
Conditions in all cases: 10 µM unless noted

Assay [1] concerns NCI-H23 lung.
The test system of assay [2] is NCI-H226 lung.
The test system of assay [3] is NCI-H322M lung.
Assay [4] relates to HOP-62 NSCLC.
Assay [5] concerns NCI-H460 lung.
In assay [6] the test system is A549/ATCC NSCLC.
For assay [7], the system named is 786-0 renal.
Assay [8] concerns COLO 205 colon.
Assay [9] has as its system DU-145 prostate.
The test system of assay [10] is K-562 leukemia.
Assay [11] has as its system MALME-3M melanoma.
Assay [12] has as its system MDA-MB-231 breast.
The test system of assay [13] is RXF 393 renal.
Assay [14] has as its system SF-268 CNS.
The subject of assay [15] is SF-295 CNS.
For assay [16], the system named is SF-539 CNS.
For assay [17], the system named is M14 melanoma.
Assay [18] deals with UACC-257 melanoma.

As to `CN(CCC#N)c1ccc(/C=C(\C#N)c2cccc(C(F)(F)F)c2)cc1`, the growth is 66.2% in [1]; 65.7% in [2]; 86.5% in [3]; 81.7% in assay [4]; 74% in assay [5]; 36.3% in assay [6]. The growth in assay [7] is 74.9%; in assay [8], 49.5%; in assay [9], 82.5%; in assay [10], 21%; in assay [11], 58.2%; in assay [12], 58.8%. Also, the growth is 71.7% in assay [13]; 81.7% in assay [14]; 95.8% in assay [15]; 68% in [16]; 55.9% in assay [17].
As for `CCC(C)[C@H](NC(=O)Nc1cc(C(F)(F)F)cc(C(F)(F)F)c1)C(=O)N[C@@H](Cc1cn(C)cn1)C(=O)OC` (stereo partly drawn), the growth in assay [1] is -83.2% [100 µM] (active); in [2] it was -50.6% [100 µM] (active); in assay [3] it was -96.8% [100 µM] (active); in [4] it was -99.2% [100 µM] (active); in assay [5], -64.5% [100 µM] (active); in assay [6], -76% [100 µM] (active). In addition, the growth in assay [7] is -88.4% [100 µM] (active); in assay [8], -83.9% [100 µM] (active); in assay [9] it was -96.4% [100 µM] (active); in assay [10], -68.3% [100 µM] (active); in assay [11], -86.5% [100 µM] (active); in [12], -96.3% [100 µM] (active). In addition, the growth was -86.6% [100 µM] (active) in assay [13]; -87.9% [100 µM] (active) in assay [14]; -93.3% [100 µM] (active) in [15]; -96% [100 µM] (active) in assay [16]; -97.5% [100 µM] (active) in [18]; -89.7% [100 µM] (active) in assay [17].
With `O=C1C(Cl)=C(SC2=NCCN2)C(=O)c2ccccc21`, the growth in assay [1] is 2.92% (active); in assay [2], 91.7%; in assay [3] it was 99.5%; in [4], 98.8%; in [5] it was 70%; in [6], 95.2%. Further, the growth was 99.2% in assay [7]; 111% in [8]; 65% in [10]; -50.3% (active) in [11]; 56.3% in [12]; 121% in assay [13]. Also, the growth in assay [14] is 62.1%; in [15] it was 106%; in assay [16], 105%; in assay [18] it was 36.9%; in [17], 4.35% (active).
With `C=C[C@]1(C)C=C2C(=O)[C@@]3(O)OC[C@@]4(CCCC(C)(C)C43O)C2(O)C(O)C1` (stereo partly drawn), the growth in assay [1] is 80.1%; in assay [2], 81.4%; in assay [3], 108%; in assay [4] it was 107%; in assay [5] it was 82.5%; in [6], 76.4%. Besides, the growth in assay [7] was 38.2%; in assay [8], 9.48% (active); in assay [9], 60.2%; in assay [10] it was 17.1%; in assay [11] it was 5.18% (active); in assay [12], 98.3%. Further, the growth is 21.4% in assay [13]; 83.8% in assay [14]; 113% in [15]; 66.2% in [16]; 9.03% (active) in [17].
Turning to `CSc1nc(N)n2nccc2n1`, the growth in assay [1] is 107%; in [2], 83.9%; in assay [3] it was 102%; in assay [4] it was 89.6%; in [5], 104%; in [6] it was 102%. Also, the growth in [7] was 97.2%; in assay [8] it was 105%; in [9], 117%; in assay [10], 96.6%; in assay [11], 95.3%; in assay [12] it was 100%. Besides, the growth was 112% in assay [13], 118% in [14], 95.7% in assay [15] and 101% in [17].
Consider `COC(=O)c1cc(Nc2ccc(O)c3c2C(=O)c2c([N+](=O)[O-])ccc(O)c2C3=O)cc(C(=O)OC)c1`, for which the growth in assay [1] was -20.3% (active); in assay [2] it was 82.5%; in [3], -2.32% (active); in assay [4], 72.8%; in assay [5] it was 55.7%; in assay [6] it was -50.2% (active). For the same compound, the growth was 88.7% in [7]; 12% in assay [8]; -59.1% (active) in assay [9]; 72.9% in assay [10]; -51.1% (active) in assay [11]; 90.4% in [12]. For the same compound, the growth in [13] was 51.9%; in [14] it was 55.1%; in assay [16] it was 84%; in assay [18], 12.1%; in assay [17] it was -66.5% (active).
As to `C=C(C)C(C(=O)OCC)(C(=O)OCC)C(C)C`, the growth in [1] was 114%; in [2] it was 109%; in [3] it was 111%; in [4], 108%; in assay [5] it was 106%; in [6] it was 96.5%. In addition, the growth in [7] is 103%; in assay [8], 117%; in assay [9], 120%; in assay [10] it was 116%; in assay [11], 110%; in assay [12] it was 112%. Moreover, the growth in [13] was 112%; in assay [14] it was 112%; in [16], 105%; in assay [18], 107%; in assay [17], 110%.
For `COc1ccc(/C=C2\CCCC3=C2N=C2SC=NN2C3c2ccc(OC)c(OC)c2)cc1OC` (stereo not drawn), the growth in assay [1] is 39.7%; in assay [2] it was 45.3%; in [3] it was 38.3%; in [4], 35.3%; in assay [5], 44%; in [6], 31.9%. For the same compound, the growth is 70.2% in assay [7]; 22.7% in assay [8]; 24.9% in assay [9]; 26.9% in assay [10]; 55.2% in [12]; 50.4% in [13]. The growth is 41.6% in assay [14]; 46.1% in [15]; 37.4% in assay [16]; 54.6% in assay [18]; 47.5% in assay [17].
As for `CC(O)CCC(C)[N+](=O)[O-]` (stereo not drawn), the growth in assay [1] was 111%; in assay [2], 109%; in [3], 98.7%; in [4], 95.4%; in assay [5], 109%; in assay [6], 96.3%. For the same compound, the growth in assay [7] is 101%; in assay [8], 111%; in [9], 111%; in assay [10], 99.9%; in [11] it was 106%; in assay [12], 110%. The growth in assay [13] is 119%; in [14], 104%; in assay [16] it was 99%; in assay [18], 102%; in [17], 106%.
